Measurements taken from PubChem BioAssay.
For some assays here: Potency and affinity values are given separately. The source made the active and inactive calls. Unless noted, how the calls were made is not given here.

Experiments:
[1] = antimalarial activity against Dd2 strain (AID 2302;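 active means growth inhibition above 50% at the single 2 µM test dose, taken to imply half-maximal potency below 2 µM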;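 further: 0% = DMSO untreated growth and 100% = chloroquine plus artemisinin killed control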); settings: P. falciparum Dd2 in RBCs, LDH growth readout, 72 h; at 2 µM; active compounds read high
[2] = HepG2 cytotoxicity, primary screen, cytotoxicity control for P. falciparum antimalarial project, cell-based, ATP luminescence (AID 2303;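 active means inhibition above 50%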;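 further: 0% = DMSO wells and 100% = digitonin-killed cells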); settings: HepG2 viability, 24-48 h, at 10 µM, active compounds read high
[3] = molecular target: L-lactate dehydrogenase (Plasmodium falciparum (isolate CDC / Honduras)) (UniProt Q27743); assay: PfLDH activity inhibition – cell lysate, 3D7 strain, counter-screen for P. falciparum growth inhibition project (AID 2304);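 further: 0% = vehicle and 100% = reference inhibitor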; settings: P. falciparum 3D7 crude extract, LDH APAD/NBT absorbance; at 2 µM; active compounds read high
Sequence of L-lactate dehydrogenase (Plasmodium falciparum (isolate CDC / Honduras)) (Q27743 whole entry, looked up): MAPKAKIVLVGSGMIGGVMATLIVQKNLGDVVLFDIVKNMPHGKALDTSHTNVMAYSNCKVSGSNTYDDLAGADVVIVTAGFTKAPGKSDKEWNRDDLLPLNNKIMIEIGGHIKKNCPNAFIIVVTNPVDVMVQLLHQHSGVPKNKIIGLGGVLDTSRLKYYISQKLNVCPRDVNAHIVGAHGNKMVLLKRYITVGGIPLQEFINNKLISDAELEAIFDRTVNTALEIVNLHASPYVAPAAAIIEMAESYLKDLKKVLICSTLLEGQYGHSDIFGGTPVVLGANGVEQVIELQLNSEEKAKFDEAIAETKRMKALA

[4] = inhibition of 3D7 malaria parasite growth – strain 3D7 (AID 2306);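 further: 0% = DMSO wells and 100% = chloroquine plus artemisinin control wells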; settings: P. falciparum 3D7 erythrocytic growth, LDH absorbance, 72 h; at 2 µM; active compounds read high
[5] = molecular target: Calcium-dependent protein kinase 1 (Plasmodium falciparum (isolate 3D7)) (UniProt P62344); assay: PfCDPK1 kinase inhibitors, biochemical, TCAMS library (AID 1159585; cut-off not given, nearly all actives have IC50 up to about 0.98 µM;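 further: inhibitors leave more ATP so luminescence rises with inhibition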); settings: recombinant PfCDPK1, Kinase-Glo ATP depletion luminescence
Sequence of Calcium-dependent protein kinase 1 (Plasmodium falciparum (isolate 3D7)) (P62344 whole entry, looked up): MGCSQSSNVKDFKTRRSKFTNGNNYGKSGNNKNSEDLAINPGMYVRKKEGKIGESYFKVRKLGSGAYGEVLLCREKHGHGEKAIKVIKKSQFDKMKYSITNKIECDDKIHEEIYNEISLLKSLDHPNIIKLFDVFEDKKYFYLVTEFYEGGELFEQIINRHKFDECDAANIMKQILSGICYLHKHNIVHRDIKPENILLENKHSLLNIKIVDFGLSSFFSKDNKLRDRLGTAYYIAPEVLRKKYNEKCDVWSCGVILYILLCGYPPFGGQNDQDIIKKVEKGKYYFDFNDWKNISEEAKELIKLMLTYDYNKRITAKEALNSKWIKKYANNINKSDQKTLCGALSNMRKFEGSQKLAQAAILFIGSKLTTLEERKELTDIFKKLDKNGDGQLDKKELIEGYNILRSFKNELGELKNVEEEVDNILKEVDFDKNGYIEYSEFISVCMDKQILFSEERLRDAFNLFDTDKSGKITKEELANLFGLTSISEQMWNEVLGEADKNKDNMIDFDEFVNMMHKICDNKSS

[6] = molecular target: Plasmodium falciparum protein kinase 6 (PK6, PF3D7_1337100) (UniProt Q8IDW1); assay: PfPK6 kinase inhibitors, biochemical, TCAMS library (AID 1159586); settings: recombinant PfPK6, Kinase-Glo ATP depletion luminescence
Sequence of Plasmodium falciparum protein kinase 6 (PK6, PF3D7_1337100) (Q8IDW1 1-305): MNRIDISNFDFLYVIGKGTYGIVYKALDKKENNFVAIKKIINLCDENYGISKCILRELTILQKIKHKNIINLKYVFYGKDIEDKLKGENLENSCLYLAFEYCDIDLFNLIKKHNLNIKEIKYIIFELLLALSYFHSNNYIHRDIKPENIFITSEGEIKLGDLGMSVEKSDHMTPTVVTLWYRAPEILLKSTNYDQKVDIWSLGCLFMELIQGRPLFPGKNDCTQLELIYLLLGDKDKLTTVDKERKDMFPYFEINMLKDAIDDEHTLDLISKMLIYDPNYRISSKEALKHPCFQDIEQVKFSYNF

[7] = molecular target: Protein kinase 7 (PK7), Plasmodium falciparum 3D7 (PF3D7_0213400) (UniProt Q7YTF7); assay: inhibition of Plasmodium PK7 catalytic activity – biochemical, TCAMS antimalarial set, Kinase-Glo luminescence (AID 1159587); settings: recombinant PfPK7, Kinase-Glo ATP depletion luminescence
Sequence of Protein kinase 7 (PK7), Plasmodium falciparum 3D7 (PF3D7_0213400) (Q7YTF7 1-343): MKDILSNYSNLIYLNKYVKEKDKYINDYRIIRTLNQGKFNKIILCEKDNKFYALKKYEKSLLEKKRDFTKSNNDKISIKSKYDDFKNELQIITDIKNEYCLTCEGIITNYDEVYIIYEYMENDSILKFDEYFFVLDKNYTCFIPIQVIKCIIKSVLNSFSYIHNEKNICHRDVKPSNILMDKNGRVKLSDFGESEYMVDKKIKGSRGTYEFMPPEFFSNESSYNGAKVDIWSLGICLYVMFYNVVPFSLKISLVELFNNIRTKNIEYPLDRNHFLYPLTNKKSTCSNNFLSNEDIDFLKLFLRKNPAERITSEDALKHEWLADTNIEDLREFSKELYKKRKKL

[8] = molecular target: Calcium-dependent protein kinase 4 (Plasmodium falciparum (isolate 3D7)) (UniProt Q8IBS5); assay: PfCDPK4 kinase inhibitors, biochemical, TCAMS library (AID 1159588; cut-off not given, nearly all actives have IC50 up to about 0.91 µM); settings: recombinant PfCDPK4, Kinase-Glo ATP depletion luminescence
Sequence of Calcium-dependent protein kinase 4 (Plasmodium falciparum (isolate 3D7)) (Q8IBS5 whole entry, looked up): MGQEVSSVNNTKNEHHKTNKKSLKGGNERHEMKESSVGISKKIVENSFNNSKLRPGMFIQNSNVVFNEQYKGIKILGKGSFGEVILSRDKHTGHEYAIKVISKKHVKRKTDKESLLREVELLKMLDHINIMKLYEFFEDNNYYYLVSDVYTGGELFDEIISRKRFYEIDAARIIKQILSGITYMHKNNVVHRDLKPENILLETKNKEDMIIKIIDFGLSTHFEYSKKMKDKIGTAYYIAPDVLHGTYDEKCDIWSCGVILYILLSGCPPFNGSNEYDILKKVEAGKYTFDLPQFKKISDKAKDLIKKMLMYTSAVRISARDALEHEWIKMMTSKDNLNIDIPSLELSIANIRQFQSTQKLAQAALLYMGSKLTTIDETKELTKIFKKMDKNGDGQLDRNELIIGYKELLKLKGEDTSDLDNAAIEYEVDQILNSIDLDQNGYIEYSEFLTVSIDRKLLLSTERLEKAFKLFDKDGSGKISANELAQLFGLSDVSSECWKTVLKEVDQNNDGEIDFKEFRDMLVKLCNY

CC1CN(c2ccc(NC(=O)c3ccc(F)cc3)cc2)CCN1Cc1cccc(F)c1 (stereo not given)
active: growth inhibition [1] 76% | growth inhibition [4] 81%
inactive: inhibition [2] 11% | inhibition [3] 2% | outcome [5] | outcome [6] | outcome [7] | outcome [8]

CCNc1cc(C(=O)N[C@@H](Cc2ccccc2)[C@H](O)CNCCc2cc(OC)cc(OC)c2)cc(N2CCCCS2(=O)=O)c1
active: growth inhibition [4] 89%
inactive: growth inhibition [1] 28% | inhibition [2] 3% | inhibition [3] 0% | outcome [5] | outcome [6] | outcome [7] | outcome [8]

O=C(Nc1ccnc2ccccc12)NC1CCN(Cc2ccccc2)CC1
inactive: growth inhibition [1] 43% | inhibition [2] 18% | inhibition [3] 5% | outcome [5] | outcome [6] | outcome [7] | outcome [8]
active: growth inhibition [4] 96%

O=C(Nc1cc(F)cc(F)c1)NC1CCN(CCCCCNC(=O)[C@@H]2C[C@H]2c2ccc(Cl)c(Cl)c2)CC1
inactive: growth inhibition [1] 6% | inhibition [2] 49% | inhibition [3] 6% | outcome [5] | outcome [6] | outcome [7] | outcome [8]
active: growth inhibition [4] 102%

CN(C)c1cccc2c(S(=O)(=O)Nc3cccc(CCN4CCC(N5CCCCC5)CC4)c3)cccc12
inactive: inhibition [2] 41% | inhibition [3] -2% | outcome [5] | outcome [6] | outcome [7] | outcome [8]
active: growth inhibition [1] 54% | growth inhibition [4] 98%

CCc1cc2c3c(N)nc(N)nc3ccc2n1C(CC)CC
inactive: growth inhibition [1] 12% | inhibition [3] 5% | outcome [5] | outcome [6] | outcome [7] | outcome [8]
active: inhibition [2] 71% | growth inhibition [4] 96%

Oc1ccc(CCNCCCCCCNCCc2ccc(Cl)c3ccccc23)cc1O
inactive: growth inhibition [1] 1% | inhibition [2] 22% | inhibition [3] -4% | outcome [5] | outcome [6] | outcome [7] | outcome [8]
active: growth inhibition [4] 99%

CC(=O)Nc1ccc(CN2CCc3ccc(NS(=O)(=O)c4cccc(OCc5ccc(Cl)cc5)c4)cc3CC2)s1
active: growth inhibition [4] 93%
inactive: growth inhibition [1] 7% | inhibition [2] 23% | inhibition [3] -3% | outcome [5] | outcome [6] | outcome [7] | outcome [8]

CCCCOC(=O)NCCCC[C@H](NC(=O)OC(C)(C)C)C(=O)N[C@H](C(=O)OC(c1ccccc1)c1ccccc1)[C@H]1O[C@@H](n2ccc(=O)[nH]c2=O)[C@@H]2OC(C)(C)O[C@@H]21
inactive: inhibition [2] 7% | inhibition [3] 4% | outcome [5] | outcome [6] | outcome [7] | outcome [8]
active: growth inhibition [1] 65% | growth inhibition [4] 87%

Nc1nc(N)c2c(ccc3nn(C4CCCC4)cc32)n1
active: growth inhibition [4] 97%
inactive: growth inhibition [1] 3% | inhibition [2] 44% | inhibition [3] -1% | outcome [5] | outcome [6] | outcome [7] | outcome [8]

Fc1ccc(NC(=S)NCCc2ccccc2)cc1
active: growth inhibition [4] 99%
inactive: growth inhibition [1] 0% | inhibition [2] -1% | inhibition [3] 3% | outcome [5] | outcome [6] | outcome [7] | outcome [8]

COc1ccc(-c2cnc3[nH]cc(-c4ccc(C(=O)O)cc4)c3c2)cn1
active: growth inhibition [1] 99% | growth inhibition [4] 95%
inactive: inhibition [2] 35% | inhibition [3] -1% | outcome [5] | outcome [6] | outcome [7] | outcome [8]

CN1CCCc2ccc(NC(=O)Nc3ccc(-c4ccccc4)cc3)cc2C1
active: growth inhibition [4] 97%
inactive: growth inhibition [1] 47% | inhibition [2] 23% | inhibition [3] 0% | outcome [5] | outcome [6] | outcome [7] | outcome [8]

CCCCCOc1ccc(C(=NC)N(CCCCC)CCCCC)c2ccccc12
active: growth inhibition [1] 80% | inhibition [2] 70% | growth inhibition [4] 96%
inactive: inhibition [3] 3% | outcome [5] | outcome [6] | outcome [7] | outcome [8]

CC(C)NCc1cccc(-c2cccc(NC(=O)c3cccc(C#N)c3)c2)c1
inactive: growth inhibition [1] 22% | inhibition [2] 12% | inhibition [3] -4% | outcome [5] | outcome [6] | outcome [7] | outcome [8]
active: growth inhibition [4] 99%

COc1ccc2ncc(F)c(CCN3C[C@H](CNCc4ccccc4)[C@H](O)C3)c2n1
active: growth inhibition [4] 89%
inactive: growth inhibition [1] 22% | inhibition [2] 19% | inhibition [3] 8% | outcome [5] | outcome [6] | outcome [7] | outcome [8]

O=C(Nc1ccc(-c2ccc(CN3CCNCC3)cc2)cc1)c1cccc(Cl)c1
active: inhibition [2] 58% | growth inhibition [4] 91%
inactive: growth inhibition [1] 16% | inhibition [3] 2% | outcome [5] | outcome [6] | outcome [7] | outcome [8]

Fc1ccc([C@H]2N=C(SCCSC3=N[C@H](c4ccc(F)cc4)[C@H](c4ccc(F)cc4)N3)N[C@H]2c2ccc(F)cc2)cc1
inactive: inhibition [2] 18% | inhibition [3] -5% | outcome [5] | outcome [6] | outcome [7] | outcome [8]
active: growth inhibition [1] 69% | growth inhibition [4] 99%

O=C(NCCN1CCCC1)c1cccc(-c2ccc(-c3nc4ccccc4[nH]3)s2)c1
active: growth inhibition [4] 96%
inactive: growth inhibition [1] 13% | inhibition [2] 27% | inhibition [3] 4% | outcome [5] | outcome [6] | outcome [7] | outcome [8]

Fc1ccc2nc(-c3cccc(-c4cccc(CNCC5CCCO5)c4)c3)[nH]c2c1 (stereo not given)
inactive: inhibition [2] 40% | inhibition [3] 3% | outcome [5] | outcome [6] | outcome [7] | outcome [8]
active: growth inhibition [1] 94% | growth inhibition [4] 99%

Cc1cccc2[nH]c(-c3ccc(-c4cccc(CNCC5CCCO5)c4)s3)nc12 (stereo not given)
inactive: growth inhibition [1] 11% | inhibition [2] 26% | inhibition [3] -8% | outcome [5] | outcome [6] | outcome [7] | outcome [8]
active: growth inhibition [4] 93%

Cc1ccc(NC(=O)c2ccc3ncccc3c2)cc1OC1CCN(CCC(C)C)C1 (stereo not given)
active: growth inhibition [1] 62% | growth inhibition [4] 98%
inactive: inhibition [2] 5% | inhibition [3] -4% | outcome [5] | outcome [6] | outcome [7] | outcome [8]

O=C(/C=C/c1ccc(Cl)c(Cl)c1)NCCCCCN1CC[C@H](NC(=O)/C=C/c2ccccc2)C1
inactive: growth inhibition [1] 1% | inhibition [2] 10% | inhibition [3] 1% | outcome [5] | outcome [6] | outcome [7] | outcome [8]
active: growth inhibition [4] 93%

CC(C)Oc1cc2c(cc1NS(=O)(=O)c1ccc(-c3cccs3)cc1)CCN(C)CC2
inactive: growth inhibition [1] 9% | inhibition [2] 9% | inhibition [3] -4% | outcome [5] | outcome [6] | outcome [7] | outcome [8]
active: growth inhibition [4] 88%

CC(Nc1cc(-c2ccccn2)nc(-c2ccccn2)n1)c1ccccc1 (stereo not given)
inactive: inhibition [3] -3% | outcome [5] | outcome [6] | outcome [7] | outcome [8]
active: growth inhibition [1] 98% | inhibition [2] 61% | growth inhibition [4] 85%

COc1cc2c(cc1OCCN1CCC(N3CCCCC3)CC1)N(C(=O)/C=C/c1ccccc1Cl)CC2
inactive: growth inhibition [1] 41% | inhibition [2] 36% | inhibition [3] -1% | outcome [5] | outcome [6] | outcome [7] | outcome [8]
active: growth inhibition [4] 102%

Brc1cc(CNCCCNc2nc3ccccc3[nH]2)sc1Br
active: growth inhibition [4] 100%
inactive: growth inhibition [1] 21% | inhibition [2] 10% | inhibition [3] 8% | outcome [5] | outcome [6] | outcome [7] | outcome [8]

CCCc1cc(NCC)nc(Nc2ccc(F)cc2)n1
inactive: growth inhibition [1] 36% | inhibition [2] 16% | inhibition [3] -1% | outcome [5] | outcome [6] | outcome [7] | outcome [8]
active: growth inhibition [4] 86%

CC(C)C(NC(=O)c1c(F)cccc1F)C(=O)Nc1ccc(Cc2nc3ccccc3s2)cc1 (stereo not given)
inactive: inhibition [2] 0% | inhibition [3] 6% | outcome [5] | outcome [6] | outcome [7] | outcome [8]
active: growth inhibition [1] 55% | growth inhibition [4] 86%

CC(C)Cn1cc(C2CCN(CCN3CCC(CNC(=O)c4ccc(-c5ccc(C(F)(F)F)cc5)cc4)CC3)CC2)c2ccccc21
inactive: inhibition [3] 0% | outcome [5] | outcome [6] | outcome [7] | outcome [8]
active: growth inhibition [1] 87% | inhibition [2] 100% | growth inhibition [4] 101%

N#Cc1ccc(-c2ccc(OCC(O)CN3CCCN(Cc4cccc(O)c4Cl)CC3)cc2)cc1 (stereo not given)
active: growth inhibition [1] 66% | growth inhibition [4] 98%
inactive: inhibition [2] 3% | inhibition [3] -6% | outcome [5] | outcome [6] | outcome [7] | outcome [8]

CCCNCc1ccc(-c2ccc(CN(Cc3ccc4c(c3)OCO4)C(=O)Cc3cccnc3)cc2)nc1
active: growth inhibition [1] 53% | growth inhibition [4] 94%
inactive: inhibition [2] 16% | inhibition [3] 5% | outcome [5] | outcome [6] | outcome [7] | outcome [8]

CC(C)COc1ccc(Cl)cc1Cc1nc(-c2nc3ccc(CN(C)C)cc3[nH]2)co1
active: growth inhibition [1] 87% | growth inhibition [4] 97%
inactive: inhibition [2] 14% | inhibition [3] 5% | outcome [5] | outcome [6] | outcome [7] | outcome [8]

Cc1cc(=O)c(-c2ccc(Sc3ccc(Cl)cc3)cc2)c(C)[nH]1
active: growth inhibition [1] 84% | growth inhibition [4] 92%
inactive: inhibition [2] -3% | inhibition [3] -7% | outcome [5] | outcome [6] | outcome [7] | outcome [8]

C=C(C)CSc1nc2c(c(=O)n1Cc1ccco1)C1(CCCCC1)Cc1ccccc1-2
active: growth inhibition [1] 68% | growth inhibition [4] 97%
inactive: inhibition [2] 2% | inhibition [3] -9% | outcome [5] | outcome [6] | outcome [7] | outcome [8]

CN1CCc2ccc(NC(=O)Nc3ccc(-c4ccccc4)cc3)cc2C1
active: growth inhibition [4] 90%
inactive: growth inhibition [1] 45% | inhibition [2] 24% | inhibition [3] 3% | outcome [5] | outcome [6] | outcome [7] | outcome [8]

CCNc1cc(C)nc(Nc2ccc(C)cc2)n1
inactive: inhibition [2] 12% | inhibition [3] 3% | outcome [5] | outcome [6] | outcome [7] | outcome [8]
active: growth inhibition [1] 85% | growth inhibition [4] 102%

O=C(C=Cc1ccc(Cl)c(Cl)c1)NCCCCCN1CCCC(CCCNC(=O)[C@@H]2C[C@H]2c2ccccc2)C1 (stereo not given in full)
inactive: growth inhibition [1] 5% | inhibition [2] 48% | inhibition [3] -1% | outcome [5] | outcome [6] | outcome [7] | outcome [8]
active: growth inhibition [4] 85%

Fc1ccc2nc(-c3cccc(-c4ccc(CNCC5CCCO5)cc4)c3)[nH]c2c1 (stereo not given)
active: growth inhibition [1] 98% | growth inhibition [4] 101%
inactive: inhibition [2] 36% | inhibition [3] 0% | outcome [5] | outcome [6] | outcome [7] | outcome [8]

CCN(CC)CCN(Cc1ccc(-c2ccc(C(F)(F)F)cc2)nc1)C(=O)Cn1cc(Cc2cnn(C)c2)c(=O)n2nc(-c3ccccc3)cc12
inactive: inhibition [2] 35% | inhibition [3] -3% | outcome [5] | outcome [6] | outcome [7] | outcome [8]
active: growth inhibition [1] 95% | growth inhibition [4] 97%
